Tb PFK block – inhibitors of T. brucei phosphofructokinase; O15648; T. brucei PFK, ADP-Glo luminescence; Potency, µM (top dose mostly 57.5 µM), for inactives: at the top dose activity, negative = inhibition, actives largely listed as inhibitors; 330,000 tested, 0.17% active; AID 485367;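 also: 0% = uninhibited 1x PFK enzyme wells and -100% = no-enzyme wells; nearly all actives have a fitted effect of over 60% in size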
Target sequence (O15648 whole entry, looked up): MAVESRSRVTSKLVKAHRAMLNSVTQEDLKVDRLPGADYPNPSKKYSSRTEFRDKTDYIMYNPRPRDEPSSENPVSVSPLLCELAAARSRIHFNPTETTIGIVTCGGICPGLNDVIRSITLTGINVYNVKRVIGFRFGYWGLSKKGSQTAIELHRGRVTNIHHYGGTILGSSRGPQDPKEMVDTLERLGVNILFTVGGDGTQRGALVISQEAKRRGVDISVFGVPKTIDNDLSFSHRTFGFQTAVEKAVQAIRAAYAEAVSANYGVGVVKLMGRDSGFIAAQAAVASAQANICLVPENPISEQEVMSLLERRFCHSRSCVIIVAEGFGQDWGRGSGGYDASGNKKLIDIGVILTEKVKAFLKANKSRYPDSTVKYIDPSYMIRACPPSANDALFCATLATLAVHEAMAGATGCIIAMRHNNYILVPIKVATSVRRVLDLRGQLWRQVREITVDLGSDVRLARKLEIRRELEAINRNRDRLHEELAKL
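1.25 nM PFK with 0.5 mM F6P and 0.1 mM ATP in 0.1 M TEA pH 8.0, 5 mM MgCl2, incubated 45 min at room temperature; ADP measured by ADP-Glo luminescence; compounds titrated up to 57 uM.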
ELG1 DNA repair – blocks ELG1-dependent DNA repair in HEK293T cells | HEK293T ELG1-luciferase reporter, luminescence, 16 h; DNA damage induced by 5-fluorouridine | Potency, µM (top dose mostly 46.1 µM), inactives show top-dose activity change, negative = inhibition, most hits filed as inhibitors | 330,000 tested, 2.3% active | AID 504467; also: % is scaled to controls: 0 for no effect and ±100 for the full control effect; nearly all actives have a fitted effect of over 55% in size
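Quantitative HTS, concentration-response format. 2,000 cells/well co-treated with 5-fluorouridine and compound, 16 hr in 5% CO2 at 37 °C; ONE-Glo luminescence read after 30 min.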
Rango dissoc inh – inhibition of RanGTP-driven Rango-importin beta dissociation. Biochemical FRET Rango-importin beta, RanGTP-induced dissociation. Potency, µM (series often up to 46.1 µM), without a hit: at the highest dose activity change, negative = inhibition. 340,000 tested, 0.071% active. AID 540253; calls by dose curve; also: % of control where 0% means no effect; nearly all actives have a fitted effect of over 45% in size
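Recombinant Rango FRET biosensor (EYFP–snurportin 1 IBB–cerulean CFP10) at 0.1 uM premixed with 0.25 uM importin beta in PBS, 1 mM DTT, 0.02% Tween-20, 0.1% BSA. Compound added 5 min; RanGTP-RCC1 (0.6 uM Ran, 2 mM GTP, 0.2 uM RCC1) then triggers release, read at 45 min.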
PKM2 activator – PKM2 (human) enzyme activation. Potency, µM (top dose mostly 57.5 µM), for the others: at the highest dose activation, hits mostly activators. P14618. AID 1631. 260,000 tested, 0.34% active. purified PKM2, Kinase-Glo ATP luminescence, activation; response scale: 0% is enzyme alone, no compound; also: % is scaled to controls: 0 for no effect and ±100 for the full control effect; nearly all actives have a fitted effect of over 55% in size
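Purified hPK-M2 (>95%) run at intermediate activity with 0.1 mM ADP and 0.5 mM PEP in 50 mM imidazole pH 7.2, KCl, MgCl2; 1 h room temperature. ATP formed read by Kinase-Glo luminescence; normalized to uninhibited and no-enzyme controls.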
PGK inhibitor – T. brucei PGK inhibition; 380,000 tested, 0.043% active; PGK/GAPDH coupled, Kinase-Glo luminescence, 60 min; P07378; AID 602233; Potency, µM (highest dose often 57.5 µM), without a hit: top-dose activity change, negative = inhibition, actives largely listed as inhibitors; also: % is scaled to controls: 0 for no effect and ±100 for the full control effect; nearly all actives have a fitted effect of over 60% in size
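Luminescent ATP detection (Kinase-Glo Plus) follows a 60-minute room-temperature incubation, with wells lacking PGK as controls. Buffer: 100 mM TEA (pH 7.6), 5 mM MgCl2, 0.01% Tween-20. Coupling enzyme GAPDH (100 nM final) supplies unstable 1,3-BPG in-well.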
Rango complex inh – inhibitors of Rango-importin beta complex formation | Q14974 | Rango CFP/YFP FRET sensor + importin beta, 45 min | Potency, µM (top dose mostly 92.2 µM), for the others: top-dose inhibition of complex formation | 340,000 tested, 0.031% active; calls by dose curve;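 also: 0% = DMSO wells and 100% = buffer wells lacking importin beta; nearly all actives have a fitted effect of over 15% in size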
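FRET biosensor (snurportin 1 IBB flanked by EYFP and cerulean), 50 nM, with compound 5 min, then 0.125 microM importin beta in PBS, 1 mM DTT, 0.02% Tween-20, 0.1% BSA. CFP/YFP ratio read after 45 min at room temperature; pre-read flags interference.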
* hit, by the source's call. Rows were chosen to be rich in hits. Some 2.4% of all compounds tested hit in one or more screens of this group. Unless noted, calls follow the shape of the dose curve; as a rule, active = well fitted curve in the direction sought with a large enough effect; inconclusive = small, poorly fitted or top-dose-only effect, or another doubt; inactive = no such curve, though single readings can be large; an effect the other way counts as inactive or inconclusive. Potency is read from the fitted curve at half-maximal effect.

Results for O=C(Cn1c(=O)n(Cc2ccco2)c(=O)c2oc3ccccc3c21)Nc1ccc(F)c(Cl)c1 ?
PGK inhibitor: inactive

Results for NC(=O)c1ccc(NC(=O)CSc2nnc(-c3ccccn3)n2N)cc1 ?
Tb PFK block: -1%; ELG1 DNA repair: 5%; Rango dissoc inh: -9%; PKM2 activator: 0%; PGK inhibitor: -8%; Rango complex inh: 0%

Results for CC1=C(C(=O)OCCOc2ccccc2)C(c2ccsc2)NC(=O)N1C (stereo not drawn) ?
Tb PFK block: -8%; ELG1 DNA repair: 23µM*; Rango dissoc inh: -12%; PKM2 activator: -7%; PGK inhibitor: -1%; Rango complex inh: -2%

How did Cc1ccc(NC(=O)c2ccc(N3CCOCC3)c([N+](=O)[O-])c2)cc1S(=O)(=O)N1CCOCC1 do in these assays?
Tb PFK block: 2%; ELG1 DNA repair: 21µM*; Rango dissoc inh: -2%; PKM2 activator: 7%; PGK inhibitor: -7%; Rango complex inh: 9%

What do the screens show for `O=C(CCC(=O)Nc1ccc(F)cc1)N/N=C/c1cc([N+](=O)[O-])ccc1O`?
Tb PFK block: 1%; ELG1 DNA repair: inconclusive; Rango dissoc inh: -14%; PKM2 activator: -12%; PGK inhibitor: inactive; Rango complex inh: -5%

How did O=C(CCc1ccc(S(=O)(=O)NCCc2ccccc2)cc1)Nc1ccc2c(c1)OCCO2 do in these assays?
Tb PFK block: 1%; ELG1 DNA repair: 13µM*; Rango dissoc inh: -10%; PKM2 activator: 7%; PGK inhibitor: inactive; Rango complex inh: -1%

What do the screens show for `NNC(=O)c1oc2nc(-c3ccccc3)cc(-c3ccccc3)c2c1N`?
Tb PFK block: -2%; ELG1 DNA repair: 16µM*; Rango dissoc inh: inconclusive; PGK inhibitor: -3%; Rango complex inh: inconclusive

How did CO/N=C/c1ccc(N2CCN(C(=O)c3ccc(C)cc3)CC2)c([N+](=O)[O-])c1 do in these assays?
Tb PFK block: 0%; ELG1 DNA repair: 21µM*; Rango dissoc inh: 1%; PKM2 activator: 1%; PGK inhibitor: -7%; Rango complex inh: 0%

Results for Cn1cccc1/C=N/NC(=O)Cc1cccc2ccccc12 ?
Tb PFK block: 2%; ELG1 DNA repair: 13µM*; Rango dissoc inh: 1%; PKM2 activator: 2%; PGK inhibitor: inactive; Rango complex inh: 0%

Results for COc1ccc(NC(=O)CN2CCN(C3c4ccccc4-c4ccccc43)CC2)cc1 ?
Tb PFK block: 23%; ELG1 DNA repair: 6.5µM*; Rango dissoc inh: -2%; PKM2 activator: -3%; PGK inhibitor: -8%; Rango complex inh: -3%

Results for C[C@@H]1CN([C@H](C)CO)C(=O)CCCn2nncc2CO[C@H]1CN(C)Cc1cccnc1 ?
PGK inhibitor: -2%

Results for COc1cc(OC)c(N(C)S(=O)(=O)c2cccc(C(=O)OCC(=O)c3c[nH]c4ccccc34)c2)cc1Cl ?
Tb PFK block: 0%; ELG1 DNA repair: 21µM*; Rango dissoc inh: 2%; PKM2 activator: 1%; PGK inhibitor: -3%; Rango complex inh: 0%

What do the screens show for `CC[C@]12c3[nH]c4ccc(Cl)cc4c3CCN1C(=O)[C@@H](CC(=O)NCC13CC4CC(CC(C4)C1)C3)C[C@@H]2C(=O)N1CCN(C(=O)c2ccco2)CC1`?
Tb PFK block: -2%; ELG1 DNA repair: 21µM*; Rango dissoc inh: 15%; PGK inhibitor: 3%; Rango complex inh: inconclusive

What do the screens show for `COc1ccccc1N=Cc1c(C)c(C#N)c2[nH]c3ccccc3n2c1=O`?
Tb PFK block: 5%; ELG1 DNA repair: 5%; Rango dissoc inh: inconclusive; PKM2 activator: 2%; PGK inhibitor: inactive; Rango complex inh: inconclusive

Results for Cc1ccc(-c2nc(CSCC(=O)NCCN3CCN(Cc4ccccc4)CC3)c(C)o2)cc1 ?
Tb PFK block: -5%; ELG1 DNA repair: 16µM*; Rango dissoc inh: -3%; PKM2 activator: -1%; PGK inhibitor: 0%; Rango complex inh: 3%

What do the screens show for `CS(=O)(=O)Nc1cccc(C2=NN(C(=O)CCC(=O)O)C(c3cccs3)C2)c1` (stereo not drawn)?
Tb PFK block: 8%; ELG1 DNA repair: -1%; Rango dissoc inh: -4%; PGK inhibitor: -10%; Rango complex inh: 0%

How did COC(=O)c1c(NC(=O)CN2CCN(c3ncccn3)CC2)sc(C(N)=O)c1C do in these assays?
Tb PFK block: 2%; ELG1 DNA repair: -12%; Rango dissoc inh: -12%; PKM2 activator: -2%; PGK inhibitor: -17%; Rango complex inh: -4%

How did CCOC(=O)c1c(NC(=O)C2=C(C)NC(=S)NC2c2ccc(CC)cc2)sc(C)c1C (stereo not drawn) do in these assays?
Tb PFK block: 4%; ELG1 DNA repair: 6.5µM*; PKM2 activator: 6%

Results for C[C@]12c3[nH]c4ccccc4c3CCN1C(=O)C(CC(=O)NCCN1CCOCC1)C[C@@H]2C(=O)N1CCOCC1 (stereo partly drawn) ?
Tb PFK block: 0%; ELG1 DNA repair: inconclusive; Rango dissoc inh: -9%; PGK inhibitor: 3%; Rango complex inh: -1%

What do the screens show for `Cc1ccc(CNC(=O)CSc2nc(=O)n3ccccc3n2)cc1`?
Tb PFK block: -3%; ELG1 DNA repair: 0%; Rango dissoc inh: 25%; PGK inhibitor: -2%; Rango complex inh: 1%

What do the screens show for `CCOC(=O)c1c(-c2ccccc2)csc1NC(=O)CCN1CCOCC1`?
Tb PFK block: -6%; ELG1 DNA repair: 23µM*; Rango dissoc inh: -12%; PKM2 activator: 10%; PGK inhibitor: -9%; Rango complex inh: 1%

What do the screens show for `Cc1ccccc1OCC(O)CN1CCN(CC(O)COc2ccccc2C)C(C)C1` (stereo not drawn)?
Tb PFK block: 4%; ELG1 DNA repair: -16%; Rango dissoc inh: -3%; PGK inhibitor: -9%; Rango complex inh: 9%

Results for COc1cccc(CN(C)CC(=O)Nc2cccc(S(=O)(=O)N(C)c3ccccc3)c2)c1OC ?
Rango dissoc inh: -1%; PGK inhibitor: 3%; Rango complex inh: -1%

How did Cc1ccc(Nc2nc3ccccc3c3nncn23)cc1C do in these assays?
PGK inhibitor: 1%

How did CC(=O)c1c(C)[nH]c(C(=O)OCc2cccc(Cl)c2)c1C do in these assays?
Tb PFK block: -17%; ELG1 DNA repair: -16%; Rango dissoc inh: 5%; PKM2 activator: -1%; PGK inhibitor: -1%; Rango complex inh: 2%

Assay outcomes from PubChem BioAssay.
